# KAT2A inh: qHTS Assay for Inhibitors of GCN5L2; Histone acetyltransferase KAT2A (Homo sapiens), Q92830; GCN5L2 HAT assay, ThioGlo1 CoA-SH fluorescence; Potency, µM (highest dose often 58.9 µM), most hits filed as inhibitors; 390,000 compounds, 0.21% hits; AID 504327, 2011
# Target sequence (Q92830 whole entry, looked up): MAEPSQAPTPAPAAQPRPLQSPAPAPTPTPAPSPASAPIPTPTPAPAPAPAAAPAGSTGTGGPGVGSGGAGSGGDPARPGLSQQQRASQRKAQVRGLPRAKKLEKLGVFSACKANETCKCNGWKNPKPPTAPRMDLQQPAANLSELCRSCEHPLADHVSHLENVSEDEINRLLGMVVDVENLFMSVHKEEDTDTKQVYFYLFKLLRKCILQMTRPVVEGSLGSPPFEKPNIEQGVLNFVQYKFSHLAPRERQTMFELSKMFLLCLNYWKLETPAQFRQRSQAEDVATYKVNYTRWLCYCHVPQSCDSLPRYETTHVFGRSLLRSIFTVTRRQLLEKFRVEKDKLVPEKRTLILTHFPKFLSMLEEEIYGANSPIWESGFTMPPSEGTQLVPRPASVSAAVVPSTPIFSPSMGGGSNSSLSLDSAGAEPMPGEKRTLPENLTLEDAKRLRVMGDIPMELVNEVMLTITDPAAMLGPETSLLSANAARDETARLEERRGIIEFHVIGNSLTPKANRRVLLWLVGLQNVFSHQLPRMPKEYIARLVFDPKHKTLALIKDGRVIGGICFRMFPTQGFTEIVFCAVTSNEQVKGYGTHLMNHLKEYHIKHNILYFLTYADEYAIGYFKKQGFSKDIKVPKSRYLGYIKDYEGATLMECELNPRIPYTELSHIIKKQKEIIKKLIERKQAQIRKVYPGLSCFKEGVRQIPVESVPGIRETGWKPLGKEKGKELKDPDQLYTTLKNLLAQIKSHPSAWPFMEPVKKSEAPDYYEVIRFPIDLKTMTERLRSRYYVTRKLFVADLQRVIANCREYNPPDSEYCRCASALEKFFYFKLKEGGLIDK
#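 Preincubate 20nM GCN5L2 with compound 15 min, RT → add 50uM ThioGlo1 + 75uM H3(1-25) + 70uM acetyl-CoA → read fluorescence 0 and 20 min. Primary qHTS; fluorescent artifacts likely.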
# ALOX12 inh: Primary qHTS assay for inhibitors of human arachidonate 12S-lipoxygenase (ALOX12): Round 2; Potency, µM (top dose mostly 108 µM), hits mostly inhibitors; purified 12hLO, xylenol orange hydroperoxide absorbance; 580,000 compounds, 1.1% hits; AID 1671190, 2021
#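 Purified human 12hLO at 150 nM in 25 mM Hepes, 0.01% Triton X-100, pH 7.0, preincubated 15 min at room temperature with compound. Reaction started with 40 uM arachidonic acid, 30 min at room temperature. Hydroperoxide measured by Fe-xylenol orange, 573/405 nm absorbance ratio.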
# VDR inhibitor: Inhibitors of the vitamin D receptor (VDR): qHTS | Vitamin D3 receptor (Homo sapiens), P11473 | VDR-SRC2-3 peptide fluorescence polarization, 2 h | Potency, µM, hits mostly inhibitors | 400,000 compounds, 0.93% hits | AID 504847, 2011
#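 Compounds are added to VDR with labelled SRC2-3 coactivator peptide and held 2 h at room temperature. Inhibition of the VDR–peptide interaction is then read as a change in fluorescence polarization.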
# PLK1 PBD inh: qHTS for Inhibitors of PLK1-PDB (polo-like kinase 1 - polo-box domain): Primary Screen. Serine/threonine-protein kinase PLK1 (Homo sapiens), P53350. Plk1 PBD binding of FITC phosphopeptide, fluorescence polarization. Potency, µM, most hits filed as inhibitors. 360,000 compounds, 2.8% hits. AID 720504, 2013; also: series mostly up to about 57 µM; nearly all actives have a fitted effect of over 65% in size
# Numbers stand for hits; i = inactive; ? = inconclusive; nt = no result shown. Shown are actives, neighbours in structure and some others; about 3% of the full set was active somewhere. Calls follow the shape of the dose curve; as a rule, active = well fitted curve in the direction sought with a large enough effect; inconclusive = small, poorly fitted or top-dose-only effect, or another doubt; inactive = no such curve, though single readings can be large; an effect the other way counts as inactive or inconclusive.
SMILES,KAT2A inh,ALOX12 inh,VDR inhibitor,PLK1 PBD inh
COc1ccc(N(CC(=O)Nc2c(C)cccc2C)S(=O)(=O)c2ccccc2[N+](=O)[O-])c(OC)c1,i,?,i,i
c1csc(C2=Nn3c(nnc3-c3ccncc3)SC2)c1,i,?,i,27µM
Cc1cc(N2C(=O)C(O)=C(C(=O)c3ccc(C)o3)C2c2cccc(Oc3ccccc3)c2)no1 (stereo not given),i,?,?,24µM
Cc1cccc(Oc2coc3cc(OC(C)C(=O)OCCC(C)C)ccc3c2=O)c1 (stereo not given),nt,i,nt,nt
COC(=O)C1=C(C)N(c2cccc(C)c2)C(=S)NC1c1ccc(-n2ccnc2)cc1 (stereo not given),nt,40µM,nt,nt
CC[C@H](C)[C@H](NC(=O)CNC(=O)COc1cc2c(c3oc(=O)cc(C)c13)CCC(C)(C)O2)C(=O)O,22µM,i,i,i
COc1cc(/C=C2/C(=O)NN(c3ccc(Cl)c(Cl)c3)C2=O)cc([N+](=O)[O-])c1O,i,35.5µM,56.2µM,11.9µM
CN1CCN(C(c2ccc(F)cc2)c2nnnn2Cc2cccs2)CC1 (stereo not given),i,?,i,i
O=C(/C=C/c1cccc(O)c1)c1cccc(O)c1,nt,i,nt,nt
CCC(C)OC(=O)COc1ccc2c(=O)c(Oc3ccc(C(C)(C)C)cc3)coc2c1 (stereo not given),nt,i,nt,nt
Cc1nc2nc(C(F)(F)F)[nH]n2c(=O)c1Cc1ccccc1Cl,nt,i,nt,nt
CS(=O)(=O)N1CCC(OC2CCN(C(=O)Nc3ccc(Cl)cc3F)CC2)CC1,nt,i,nt,nt
CCOCCSc1nnc(-c2nn(Cc3ccccc3)c(=O)c3ccccc23)o1,nt,28.2µM,nt,nt
CS(=O)(=O)c1ccc(CN2C[C@@H]3C[C@H]2C(=O)N(Cc2ccc(OC(F)(F)F)cc2)c2ccccc2O3)cc1,nt,i,nt,nt
CCCCNc1cc(NC2CCCCC2)c2c3c(onc13)-c1ccccc1C2=O,i,i,?,nt
NC(=O)CSc1nnc(Cc2ccc3c(c2)OCO3)n1C1CCCCC1,i,i,i,27µM
Cn1ccnc1C(=O)N1CCC(Oc2cccc(F)c2)C1 (stereo not given),nt,i,nt,nt
CCc1cccc(CC)c1NC(=O)c1ccc(CSc2ccccc2)cc1,nt,i,nt,nt
CCOCCn1c(NCCOC)nc2c1c(=O)[nH]c(=O)n2C,nt,i,nt,nt
CCCCCCCCCC(=O)O,i,i,i,i
Nc1ccc(CNc2ncn[nH]2)cc1,i,i,?,23.8µM
CN1CCN(NS(=O)(=O)c2ccc(Cl)s2)CC1,i,i,?,8.4µM
C/C(C/C(C)=C1/SC(=S)NC1=O)=C1\SC(=S)NC1=O,i,?,?,18.9µM
Cc1ccc(NC(=O)N2CCC3(CC2)CC(Cc2nc(-c4ccccc4)no2)CCO3)cc1C (stereo not given),nt,i,nt,nt
Cc1c(CC(=O)NCCCC(=O)O)c(=O)oc2cc3c(cc12)CCC(C)(C)O3,i,?,?,27µM
SMILES,KAT2A inh,ALOX12 inh,VDR inhibitor,PLK1 PBD inh
Cc1cccc(NC2=C(C#N)C(=O)NC3(CCCC3)S2)c1,i,?,20µM,i
CC(=O)C1=C(O)C(=O)N(CCc2c[nH]c3ccccc23)C1c1ccc(O)cc1 (stereo not given),i,8.9µM,i,i
Cc1ccc(NC(=O)c2cc(F)ccc2Br)nc1,nt,i,nt,nt
Cc1ccc(NC(=O)C2CCN(c3cc(C(F)(F)F)ncn3)CC2)cc1,nt,i,nt,nt
CC(=O)N1CCN(CC(O)COc2ccc(Br)cc2)CC1 (stereo not given),i,0.35µM,i,i
COc1ccc(OC)c(NS(=O)(=O)c2ccc(-c3cnc(C)o3)cc2)c1,nt,i,nt,nt
O=C(NC1CCCC1)c1ccc2c(=O)n(Cc3ccccc3)c(SCc3cccc([N+](=O)[O-])c3)nc2c1,i,i,i,nt
CN1CCc2c(sc3c2C(=O)NC(c2ccc(OC(=O)c4ccccc4)cc2)N3)C1 (stereo not given),i,i,44.7µM,nt
COc1ccc2[nH]cc(CCNc3cc(-c4ccccc4C(F)(F)F)ncn3)c2c1,i,?,i,nt
COc1ccc(C(=O)N2CCC3(CC2)NC(=O)N(c2ccccc2Cl)N3)cc1,nt,2.2µM,nt,nt
Clc1ccc(OCc2nn3c(-c4ccco4)nnc3s2)cc1,i,i,i,24µM
CC(C)CC(NC(=O)CC12CC3CC(CC(C3)C1)C2)C(=O)NC1=NCCS1 (stereo not given),i,i,71µM,15µM
CCCCCCCOc1ccc(C(=O)O)cc1,nt,i,nt,nt
O=C(NCCNc1cnccn1)c1cnccn1,nt,i,nt,nt
O=C1NC(c2ccccc2)Nc2sc3c(c21)CCN(Cc1ccccc1)C3 (stereo not given),nt,i,nt,nt
COCCSc1ccccc1C(=O)Nc1cccnc1,i,22µM,?,i
c1ccc(CCc2nn3c(Cn4nnc5ccccc54)nnc3s2)cc1,i,i,?,13.4µM
O=C(COc1ccc(F)cc1)Nc1cc(S(=O)(=O)N2CCCCC2)ccc1N1CCCCC1,i,6.3µM,i,i
COc1ccc(CCNC(=O)c2c([S-])n(-c3ccc(C)cc3)c3cccc[n+]23)cc1,i,35.5µM,i,i
COCCNCc1ccc(C(C)C)cc1,i,i,i,i
CCc1noc(-c2ccn3c(CNC(=O)Cc4cccc(OC)c4)nnc3c2)n1,nt,i,nt,nt
COc1ccc(Cl)cc1C(=O)NNC(=S)NC(=O)c1cc(-c2ccc(Cl)cc2)nc2ccccc12,i,50µM,i,i
O=C1NC(=S)SC1=Cc1ccccc1Br,nt,?,?,i
Cc1nn(CC(=O)N2CCc3ccccc32)c(C)c1S(=O)(=O)N1CCCC(C(=O)NC(C)C)C1 (stereo not given),nt,i,nt,nt
CCOc1ccc(C2C(C(=O)c3ccc(C)o3)=C(O)C(=O)N2Cc2cccnc2)cc1OC (stereo not given),nt,i,nt,nt
SMILES,KAT2A inh,ALOX12 inh,VDR inhibitor,PLK1 PBD inh
CN=C(NC)NCc1ccc(C(=O)OC)cc1,nt,25µM,nt,nt
COc1cccc(-c2nc(-c3ccc4c(c3)NC(=O)CO4)cs2)c1,i,?,i,13.4µM
NC(=O)c1ccc(NC(=O)CSC(=O)c2ccccc2)cc1,i,i,?,26.7µM
CCc1nc2sc3c(=O)[nH]cnc3c2c2c1CSC(C)(C)C2,i,?,i,26.7µM
Cc1ccc(Cc2c(-c3ccco3)nc3ccc(Br)cn23)cc1,nt,40µM,nt,?
Cc1ccsc1C(=O)NNC(=O)Nc1ccc(Cl)c(Cl)c1,i,?,i,?

# Compound activity as filed in PubChem.
